Assay in all cases: yeast three-hybrid, YBZ-1, SC-Leu-His + 0.5 mM 3-AT, 4 days
What all share (conditions): tags: N-Gal4 AD-HA kept; label: inside an RPR1-promoter hybrid RNA with tandem MS2 sites; ssRNA

In test [1] the target is PUM1 PUF domain R5-LNS (Homo sapiens, UniProt Q14671 828-1176, C1007L;R1008N;Q1011S). The method, boiled down:
(§1)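 Repeat regions from input (SC-Leu) and selection (SC-Leu-His + 0.5 mM 3-AT) plates were PCR-amplified and Illumina-sequenced after four days of growth. The cells were strain YBZ-1 with a LexA–MS2 coat fusion and a HIS3 reporter, co-expressing Pumilio-1 PUF domain libraries and matching RNA elements from a centromeric plasmid. The interaction score is the log change in variant frequency from input to selection, taken in log2 with a pseudocount of 1 for absent variants.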

Test [2] addresses T1, PUM1 PUF domain R6-GFR (Homo sapiens, UniProt Q14671 828-1176, N1043G;Y1044F;Q1047R).
T1 sequence: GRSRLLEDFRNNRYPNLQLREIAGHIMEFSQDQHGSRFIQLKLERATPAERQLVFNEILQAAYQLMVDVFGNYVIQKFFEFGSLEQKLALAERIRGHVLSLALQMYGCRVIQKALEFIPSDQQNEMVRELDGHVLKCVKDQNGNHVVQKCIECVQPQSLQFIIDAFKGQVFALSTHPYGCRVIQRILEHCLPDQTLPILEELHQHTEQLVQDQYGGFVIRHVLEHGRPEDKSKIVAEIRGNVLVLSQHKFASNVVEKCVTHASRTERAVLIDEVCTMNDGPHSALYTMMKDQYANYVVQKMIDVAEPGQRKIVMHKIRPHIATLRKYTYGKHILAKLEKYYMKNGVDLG
Put shortly: as §1

In test [3] the target is PUM1 PUF domain R8-RFD (Homo sapiens, UniProt Q14671 828-1176, N1122R;Y1123F;Q1126D). Put shortly:
as §1

Test [4] concerns the target PUM1 PUF domain R8-KHR (Homo sapiens, UniProt Q14671 828-1176, N1122K;Y1123H;Q1126R). The method, boiled down: as §1
Test [5] addresses T2, PUM1 PUF domain R6-LFA (Homo sapiens, UniProt Q14671 828-1176, N1043L;Y1044F;Q1047A).
T2 sequence: T1 sequence with G216L, R220A
Put shortly:
as §1

Test [6] deals with PUM1 PUF domain R3-SNF (Homo sapiens, UniProt Q14671 828-1176, C935S;R936N;Q939F). The method, boiled down:
as §1

In test [7] the target is T3, PUM1 PUF domain R6-VWC (Homo sapiens, UniProt Q14671 828-1176, N1043V;Y1044W;Q1047C).
T3 sequence: T1 sequence with G216V, F217W, R220C
The method, boiled down:
as §1

In test [8] the target is PUM1 PUF domain R5-LHC (Homo sapiens, UniProt Q14671 828-1176, C1007L;R1008H;Q1011C). The method, boiled down: as §1
Test [9] addresses PUM1 PUF domain R1-QLR (Homo sapiens, UniProt Q14671 828-1176, S863Q;R864L;Q867R). The method, boiled down: as §1
Test [10] addresses PUM1 PUF domain R7-TRR (Homo sapiens, UniProt Q14671 828-1176, S1079T;N1080R;E1083R). The method, boiled down:
as §1

Numbering of substitutions follows the chain as printed.

Regarding “GGCUAGAACUAGUGGAUCCCCCGGCGCCCGGCGGCUCGAGCCCGGGUAAGUGUUAAUAGUCUGCAUGCCGCCGGGCGCCAUGCCUGCAGGUCGACUCUAGAAAACAUG”, the binding signal in test [1] is 4.81 log2 enrichment (interaction score). Take “GGCUAGAACUAGUGGAUCCCCCGGCGCCCGGCGGCUCGAGCCCGGGUAAGUGCAAAUAGUCUGCAUGCCGCCGGGCGCCAUGCCUGCAGGUCGACUCUAGAAAACAUG”: the binding signal in test [2] is 6.98 log2 enrichment (interaction score). For “GGCUAGAACUAGUGGAUCCCCCGGCGCCCGGCGGCUCGAGCCCGGGUAAGCGUAAAUAGUCUGCAUGCCGCCGGGCGCCAUGCCUGCAGGUCGACUCUAGAAAACAUG”, the binding signal in test [3] is 4.38 log2 enrichment (interaction score); in test [4], 6.43 log2 enrichment (interaction score). “GGCUAGAACUAGUGGAUCCCCCGGCGCCCGGCGGCUCGAGCCCGGGUAAGUGAAAAUAGUCUGCAUGCCGCCGGGCGCCAUGCCUGCAGGUCGACUCUAGAAAACAUG”: in test [5], the binding signal was 6.15 log2 enrichment (interaction score). On to “GGCUAGAACUAGUGGAUCCCCCGGCGCCCGGCGGCUCGAGCCCGGGUAAGUGUAAAUAGUCUGCAUGCCGCCGGGCGCCAUGCCUGCAGGUCGACUCUAGAAAACAUG”, for which the binding signal in [6] is 2.65 log2 enrichment (interaction score); in [7], 3.32 log2 enrichment (interaction score); in test [8], 2.44 log2 enrichment (interaction score); in test [2], 4.38 log2 enrichment (interaction score); in test [4], 2.92 log2 enrichment (interaction score).

In the case of “GGCUAGAACUAGUGGAUCCCCCGGCGCCCGGCGGCUCGAGCCCGGGUAAGUGUAAAUCGUCUGCAUGCCGCCGGGCGCCAUGCCUGCAGGUCGACUCUAGAAAACAUG”, the binding signal in test [9] is 4.6 log2 enrichment (interaction score). Regarding “GGCUAGAACUAGUGGAUCCCCCGGCGCCCGGCGGCUCGAGCCCGGGUAAGUCUAAAUAGUCUGCAUGCCGCCGGGCGCCAUGCCUGCAGGUCGACUCUAGAAAACAUG”, in test [10], the binding signal was 3.35 log2 enrichment (interaction score).

Values taken from paper PMC8384837, “Expanding the binding specificity for RNA recognition by a PUF domain”.
